Only some compounds are listed: those with a hit (about 4.3% of all), similar ones and a draw of the others.
HIF-2a inh: inhibitors of HIF-2a | 786-0 RCC cells HIF-2a reporter, luciferase luminescence, overnight | inhibition, % at 18.8 µM | actives 0.72% (n = 360,000);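 active = inhibition of the luminescence signal of 40% or more relative to plate controls, in a single-dose primary screen at 18.75 µM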
KKLEB cytotox: counter-screen for CF NF-kB inhibitors: cytotoxicity | activity change (cytotoxicity), % at 5 µM | actives 0.36% (n = 360,000) | KKLEB CF airway cells viability, ATPlite luminescence, overnight; hits give low values; cells stimulated with P. aeruginosa culture filtrate | AID 602141;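 active = corrected activity change at or below -50% at 5 µM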
CHOP inh: inhibitors of CHOP induction in ER stress response. CHO-K1 CHOP-promoter luciferase, tunicamycin-induced, 15-18 h. inhibition, % at 10 µM. actives 3.8% (n = 220,000);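 active = compounds that reduced the stress-induced luciferase reporter signal by more than about 70% of percent inhibition, limit read from the data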
TRPM1 prom inh: inhibitors of MITF-driven TRPM1 promoter in melanoma cells. SK-MEL-5 TRPM1 promoter luciferase, 24 h. inhibition, % at 12.5 µM. actives 0.83% (n = 330,000). AID 488899;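 active = mean inhibition across replicates of 60% or more, whatever share of single replicates reaches that level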
Peg3 promoter: inhibitors of Peg3 promoter; actives 1.7% (n = 360,000); AID 588405; inhibition, % at 20 µM; HeLa PEG-Prom luciferase reporter, luminescence, overnight;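 active = inhibition of at least 50% at 20 µM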
CF NFkB inh: blocks PAF-induced NF-kB reporter in cystic fibrosis cells; AID 588850; inhibition, % at 5 µM; KKLEB NF-kB-GFP reporter, GFP fluorescence overnight; actives 0.86% (n = 360,000);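 active = at least 50% inhibition at 5 µM, scaled per plate between neutral and stimulator controls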;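 note: PAF is a Pseudomonas aeruginosa culture filtrate used as stimulus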
Each line names hits and unclear results; the compound was inactive in the other large screens.

Cc1[nH]n(-c2ccccc2)c(=O)c1N=Nc1ccc(Cl)cc1	none (no result: CHOP inh)
Cc1sc2ncnc(N3CCN(CCOc4ccc(Cl)cc4)CC3)c2c1C	CHOP inh 92.2
O=C(Nc1nc2ccccc2n1CCN1CCOCC1)c1cn(-c2ccccc2)nc1-c1ccccc1	Peg3 promoter 84
O=C1/C(=N\S(=O)(=O)c2cccs2)C([n+]2ccc(CCCc3ccccc3)cc2)=C([O-])c2ccccc21	CHOP inh 95 (no result: TRPM1 prom inh)
O=C(O)c1cccc(S(=O)(=O)N2CCN(C(c3ccccc3)c3ccccc3)CC2)c1	none
Cc1cnn(C(=S)NCc2ccc(Cl)cc2)c1	CHOP inh 74 (no result: HIF-2a inh, KKLEB cytotox, TRPM1 prom inh, Peg3 promoter, CF NFkB inh)
O=C(NCC1CCCO1)C(c1ccncc1)N(Cc1cccs1)C(=O)Cn1nnc(-c2ccc(F)cc2)n1 (stereo unspecified)	none
CCOc1ccc(C(=O)N[C@H](C(=O)Nc2cccc(S(=O)(=O)N3CCCCC3)c2)C(C)C)cc1	CHOP inh 85
COC1=C(Nc2ccc(C)cc2)C(=O)c2ccccc2C1=O	none
CCCCN1CC(COCc2ccccc2)Oc2cccc(OCCN3C(=O)[C@@H]4[C@H](C3=O)C3C=C[C@H]4C3)c2S1(=O)=O (stereo partly specified)	Peg3 promoter 59 (no result: CHOP inh)
COc1ccc(CCC(C)NC(=O)Cc2ccc(OC)c(OC)c2)c(OC)c1 (stereo unspecified)	none (no result: CHOP inh)
CCOCc1nnc(NC(=O)c2cc(OC)c(OC)c(OC)c2)s1	none
COc1cc(/C=C/C(=O)c2cccc([N+](=O)[O-])c2)cc(OC)c1OC	Peg3 promoter 105.2
CSCCC1NC2(C(=O)Nc3c(Cl)cccc32)[C@@H]2C(=O)N(C3CCCC3)C(=O)[C@H]12 (stereo partly specified)	none
O=C1CCC(C(=O)OCC(=O)Nc2ccc(SC(F)F)cc2)=NN1	none (no result: CHOP inh, TRPM1 prom inh)
Cc1ccc(-c2cc(-c3ccccc3)c(C#N)c(Br)n2)cc1	none
O=C(Nc1ccc2c(c1)OCO2)c1cc(C2CCCCN2C(=O)CCCc2ccccc2)on1 (stereo unspecified)	none (no result: CHOP inh, TRPM1 prom inh)
CC(C)C[C@@H](CO)N1CCN(Cc2ccc([N+](=O)[O-])cc2)CCC1=O	none (no result: CHOP inh)
Cc1ccc(C(=O)N2CCN(c3ccc(NC(=S)NC(=O)Cc4ccccc4)cc3)CC2)cc1	CHOP inh 74.0
CC(=O)c1cccc(NC(=O)/C=C/c2ccc([N+](=O)[O-])s2)c1	CHOP inh 74, TRPM1 prom inh 92, Peg3 promoter 99
CCOC(=O)c1c(NC(=O)CC2Nc3cc(C)c(C)cc3NC2=O)sc(C)c1C (stereo unspecified)	CHOP inh 74
O=C(Nc1ccc(N2CCN(C(=O)c3ccccc3)CC2)cc1)c1cc2ccccc2o1	TRPM1 prom inh 68.8, Peg3 promoter 71.6
CN(C)CCn1cnc2c(c1=N)C(c1ccccc1)c1ccc3ccccc3c1O2 (stereo unspecified)	TRPM1 prom inh 92.5, Peg3 promoter 108.7 (no result: CHOP inh)
CCOc1ccc(NC(=O)c2cc3ccccc3cc2O)cc1	CHOP inh 75.0
Cc1cc(NC(=O)C2CC(=O)N(c3cccc(Cl)c3)C2)no1 (stereo unspecified)	none (no result: CHOP inh)
COc1cc(C(=O)O/N=C(\N)c2ccccn2)cc(OC)c1OC	none
Cc1nc(Nc2ccc(Cl)cc2)c2nnn(Cc3ccccc3)c2n1	CHOP inh 96
CCc1c(C)sc(NC(=O)Cn2nc(C(F)(F)F)c3c2CCCC3)c1C#N	CHOP inh 93
C#CCOc1nc2c(c(=O)n(C)c(=O)n2C)n1Cc1ccccc1	none
O=C(Nc1nc2ccccc2s1)C1c2ccccc2Oc2ccccc21	CHOP inh 85
CCCN(CCC)C(=O)CSc1nc2ccccc2c(=O)n1CC1COc2ccccc2O1 (stereo unspecified)	Peg3 promoter 51
COc1ccc(/C=C/C(=O)N(C)CC(=O)Nc2cccc(F)c2)cc1S(=O)(=O)N1CCCCC1	none (no result: CHOP inh)
Nc1ccn([C@@H]2O[C@H](C(=O)N[C@H](CO)Cc3ccccc3)[C@@H](O)[C@H]2O)c(=O)n1	none (no result: CHOP inh, TRPM1 prom inh)
COc1ccc(CN(CCN)C2CC(C)N(C)CC2C)cc1 (stereo unspecified)	none (no result: CHOP inh)
CSc1ccc(S(=O)(=O)NCc2ccc(Cl)cc2Cl)cc1	CHOP inh 89
CCN(c1ccccc1)c1ncnc2c1cnn2-c1ccccc1	CHOP inh 79 (no result: TRPM1 prom inh)
COc1ccccc1Cn1c(=S)[nH]c2cc(C(=O)N3CCCC(C)C3)ccc2c1=O (stereo unspecified)	none (no result: CHOP inh, TRPM1 prom inh)
CCCCC(CC)COC1(c2ccccc2)OC(=O)c2ccccc21 (stereo unspecified)	none
O=c1[nH]c(CN(CCO)CCO)nc2c1C1(CCCCC1)Cc1ccccc1-2	none
COc1ccc(-c2cn[nH]c2-c2ccc(OCc3ccc(F)cc3)cc2O)cc1OC	none
CCOC(=O)[C@]12CCCC=C1N(Cc1cccc3ccccc13)C(=O)[C@H](CC(=O)NCCCOC)C2	none (no result: KKLEB cytotox, CHOP inh, TRPM1 prom inh, Peg3 promoter, CF NFkB inh)
Clc1ccc2c(c1)Nc1ccccc1CC2	none (no result: CHOP inh)
CCc1cccc(CC)c1NC(=O)COC(=O)/C(C#N)=C/c1ccc(OC)cc1	CHOP inh 75
